Bioassay records deposited in PubChem by National Center for Advancing Translational Sciences (NCATS).
Shown is part of a subset that was picked to be rich in hits.
ClpP mod – qHTS Assay for Activators of ClpP. ATP-dependent Clp protease proteolytic subunit (Bacillus subtilis (strain 168)), P80244. purified B. subtilis ClpP, FRET peptide cleavage, 20 min. Potency, µM (series often up to 57.5 µM), without a hit: at the top dose activity change, negative = active. 340,000 tested, 1.9% active. AID 651965, 2013; active = well fitted falling curve with a large enough effect; inconclusive = small, poorly fitted or top-dose-only effect; inactive = no such curve, though single readings can be large or run the other way; also: potency is read from the fitted curve at half-maximal effect; the source files actives as falling curves though it sought activators and does not explain the sign; nearly all actives have a fitted effect of over 65% in size
Target sequence (P80244 whole entry, looked up): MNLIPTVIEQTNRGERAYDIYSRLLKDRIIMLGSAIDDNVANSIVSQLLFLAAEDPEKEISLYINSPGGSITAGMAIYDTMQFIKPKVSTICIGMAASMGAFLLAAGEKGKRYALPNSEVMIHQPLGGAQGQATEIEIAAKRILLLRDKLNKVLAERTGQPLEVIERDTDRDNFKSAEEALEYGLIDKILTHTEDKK
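ClpP 10 microg/mL final, pH 8 Tris/KCl buffer with BSA, glycerol, Tween-20; compound pinned in; FRET-FV substrate; RT 20 min; Ex320/Em430; ΔFRET vs ADEP 5.8 microM, DMSO, no enzyme.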
Apoferritin bind – candidate novel general anesthetic via apoferritin binding; Potency, µM (titrated, usually from 77.5 µM), for the others: at the top dose activity change, negative = displacement, usual class: inhibitors; 350,000 tested, 0.074% active; AID 485281; apoferritin/1-aminoanthracene competitive binding, fluorescence; P02791; also: potency is read from the fitted curve at half-maximal effect; % is scaled to controls: 0 for no effect and ±100 for the full control effect; nearly all actives have a fitted effect of over 20% in size
Target sequence (P02791 2-175 limits assumed): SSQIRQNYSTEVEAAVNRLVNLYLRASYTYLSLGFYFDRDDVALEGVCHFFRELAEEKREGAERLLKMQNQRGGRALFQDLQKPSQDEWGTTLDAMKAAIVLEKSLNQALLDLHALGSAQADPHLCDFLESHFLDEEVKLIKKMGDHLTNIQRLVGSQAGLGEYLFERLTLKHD
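Horse-spleen apoferritin (10 uM) in 50% saturated 1-aminoanthracene in PBS was incubated 10 min at room temperature with compound. Fluorescence (ex 380, em 535 nm) was normalized to free and bound 1-AMA, with concentration-response fitted by a four-parameter Hill equation.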
CBFb RUNX1 block – inhibitors of human CBF-beta and RUNX1 interaction. Q01196+Q13951. AlphaScreen CBFb-His/RUNX1-biotin binding, biochemical. Potency, µM (series often up to 59.8 µM), without a hit: top-dose activity, negative = inhibition, actives largely listed as inhibitors. 230,000 tested, under 10 active. AID 1477; also: % of control where 0% means no effect
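AlphaScreen proximity signal reports loss of binding between His-tagged CBF-beta and biotin-labelled RUNX1, each at 30 nM. Proteins are pre-associated for 20 minutes, compounds added for 15 minutes, then beads for 90 minutes, all at ambient temperature.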
N370S GC mod – inhibitors or activators of N370S glucocerebrosidase for Gaucher disease | P04062 | N370S GC spleen homogenate, 4MU-glucoside fluorescence | Potency, µM (top dose mostly 59.4 µM), without a hit: at the highest dose activity change, negative = inhibition, hits mostly inhibitors | 330,000 tested, 0.092% active | AID 2101;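 also: potency is read from the fitted curve at half-maximal effect; 0% = full enzyme activity and -100% = no enzyme basal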
Glioma ERSR ind – induces the endoplasmic reticulum stress response in human glioma cells | U87-MG GRP78 promoter luciferase reporter, 16 h | Potency, µM, inactives show at the highest dose activation, actives largely listed as activators | 420,000 tested, 0.02% active; also: potency is read from the fitted curve at half-maximal effect; series mostly up to about 76 µM; % of control where 0% means no effect; nearly all actives have a fitted effect of over 35% in size
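Stably transfected U87-MG human glioma cells carrying a GRP78-based luminescent sensor were seeded at 1000 cells/well, pin-dosed with compounds and incubated 16 h. Luciferase reagent was then added, and end-point luminescence was read after 10 min at room temperature.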
a7 integrin act – activators of alpha7 integrin expression for muscular dystrophy | alpha7betagal myoblasts, beta-gal FDG fluorescence, 48 h | Potency, µM (series often up to 38.3 µM), for inactives: at the top dose activation, usual class: activators | 350,000 tested, 0.064% active;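 also: potency is read from the fitted curve at half-maximal effect; 100% = response of the positive control SU9516; nearly all actives have a fitted effect of over 60% in size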
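Alpha7betagal+/- myoblasts (passage 13) were plated 16-24 hr, then exposed to compounds (1:260 dilution of DMSO stock) for 48 hours at 37C. After MPER lysis, β-galactosidase reporter activity was read as FDG fluorescence (ex 480/em 540) after 30 minutes.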
Starred values were filed as active, the others as inactive. Unless noted, calls follow the shape of the dose curve; as a rule, active = well fitted curve in the direction sought with a large enough effect; inconclusive = small, poorly fitted or top-dose-only effect, or another doubt; inactive = no such curve, though single readings can be large; an effect the other way counts as inactive or inconclusive.

For COc1cccc(OC(C)c2ccnc3nc(/N=C/N(C)C)nn23)c1 (stereo not drawn) the results were ClpP mod 32µM*, Apoferritin bind -4%, CBFb RUNX1 block 4%, N370S GC mod 28%, Glioma ERSR ind -1% and a7 integrin act 15%.
`CCC(C)NC(=O)CSC1=Nc2ccccc2C2=NC(c3ccccc3)C(=O)N12` (stereo not drawn) gave ClpP mod 16µM*, Apoferritin bind -9%, CBFb RUNX1 block 0%, N370S GC mod 4%, Glioma ERSR ind -3% and a7 integrin act 1%.
Screening CC(C)CNc1oc(-c2ccco2)nc1C#N returned ClpP mod 18µM*, Apoferritin bind -8%, CBFb RUNX1 block 3%, N370S GC mod 5%, Glioma ERSR ind -5% and a7 integrin act 4%.
Screening Cc1cnc(-n2ncc(C(=O)NCC3CCCN(C)C3)c2C)nc1-c1cccs1 (stereo not drawn) returned Glioma ERSR ind -2%.
Screening O=C(c1ccccc1)c1ccc(OCCOCCN2CCN(Cc3ccccc3)CC2)cc1 returned Apoferritin bind -13%, CBFb RUNX1 block -4%, N370S GC mod 14µM*, Glioma ERSR ind -8% and a7 integrin act -70%.
For O=C(Nc1ccc(S(=O)(=O)Nc2nccs2)cc1)c1ccc(F)cc1 the results were Apoferritin bind -7%, N370S GC mod 0%, Glioma ERSR ind 1% and a7 integrin act -16%.
For COc1ccc(Nc2ncnc3ccc(Br)cc23)cc1OC the results were Apoferritin bind -5%, N370S GC mod 2%, Glioma ERSR ind -2% and a7 integrin act 4µM*.
Screening Brc1ccc(NCc2cccc3ccccc23)nc1 returned ClpP mod -4%, Apoferritin bind inconclusive, CBFb RUNX1 block 18%, N370S GC mod 30%, Glioma ERSR ind 5% and a7 integrin act 20%.
For O=C1CC(CC(=O)N2CC3CCCC2C3)(c2cccc(F)c2)C(=O)N1Cc1cccnc1 (stereo not drawn) the results were Glioma ERSR ind 0%.
COc1cc(NC(=O)CN(C)S(=O)(=O)c2ccc3c(c2)CC(C)N3C(C)=O)cc(OC)c1OC (stereo not drawn) was read as ClpP mod 0%, Apoferritin bind -6%, N370S GC mod -13%, Glioma ERSR ind -1% and a7 integrin act 10µM*.
CCN(CCC#N)c1ccc(/C=C/c2ccnc3ccccc23)cc1 was read as ClpP mod -1% and Glioma ERSR ind -3%.
Screening COc1ccccc1N(C)S(=O)(=O)c1ccc(Cl)c(C(=O)N2CCC2)c1 returned ClpP mod 18µM*, N370S GC mod -17%, Glioma ERSR ind -1% and a7 integrin act -12%.
CCOC(=O)N1CCN(C(=O)c2cccn3c(=O)c4sccc4nc23)CC1 was read as ClpP mod 25µM*, Apoferritin bind 126%, CBFb RUNX1 block 12%, N370S GC mod 11%, Glioma ERSR ind -1% and a7 integrin act 4%.
For C=CCSC1=Nc2cc(OC)c(OC)cc2C2=NC(=O)CN12 the results were ClpP mod 4%, Apoferritin bind -3%, CBFb RUNX1 block -1%, N370S GC mod 22%, Glioma ERSR ind -2% and a7 integrin act 18%.
Screening CCc1nc(N2CCOCC2)c(C#N)c2c1CCCC2 returned ClpP mod 95%, Apoferritin bind -15%, CBFb RUNX1 block 8%, N370S GC mod 15%, Glioma ERSR ind -4% and a7 integrin act -14%.
For Cc1nc2cc(-c3ccccc3)nn2c(C)c1CCC(=O)N1CCN(c2ccccn2)CC1 the results were Apoferritin bind -3%, CBFb RUNX1 block -4% and N370S GC mod 13%.
Clc1ccc(C2=C3CCCCn4c(-c5ccccc5)c[n+](c43)C2)cc1 was read as ClpP mod 10µM*, Apoferritin bind -21%, CBFb RUNX1 block -10%, N370S GC mod -17%, Glioma ERSR ind -6% and a7 integrin act -18%.
Screening Cc1ncc2c(c1CNC(=O)c1ccc3c(c1)OCO3)CCN(C(=O)/C=C/c1ccc(Cl)cc1)C2 returned Glioma ERSR ind -4%.
For COc1cccc(/C=N/n2c(N)c(S(=O)(=O)c3cccs3)c3nc4ccccc4nc32)c1 the results were ClpP mod 2.8µM*, Apoferritin bind -6%, CBFb RUNX1 block 0%, N370S GC mod 23%, Glioma ERSR ind -2% and a7 integrin act inconclusive.
Screening Cc1cccc(-c2noc(-c3ccc(Cl)cc3[N+](=O)[O-])n2)c1 returned ClpP mod -1%, Apoferritin bind -11%, CBFb RUNX1 block 3%, N370S GC mod 3%, Glioma ERSR ind 3% and a7 integrin act 8%.
COc1ccc(-c2cc3ccccc3n2CC(O)CN2CCOCC2)cc1 (stereo not drawn) was read as ClpP mod 8.9µM*, Apoferritin bind -8%, CBFb RUNX1 block -1%, N370S GC mod -2%, Glioma ERSR ind -2% and a7 integrin act -16%.
For COc1ccc(-c2csc(Nc3ccccc3)[n+]2Cc2ccccc2)cc1 the results were ClpP mod -1%, Apoferritin bind 18%, CBFb RUNX1 block -25%, N370S GC mod 1%, Glioma ERSR ind 5% and a7 integrin act 9%.
For O=C(COc1ccc(F)cc1)Nc1nnc(-c2ccncc2)s1 the results were ClpP mod 25µM*, Apoferritin bind -1%, CBFb RUNX1 block 7%, N370S GC mod 5%, Glioma ERSR ind 0% and a7 integrin act 10%.
Screening CN(N=O)c1ccc(/C=C/c2ccnc3ccccc23)cc1 returned ClpP mod 1% and Glioma ERSR ind -1%.
For Cc1cc(C(=O)Nc2ccccc2-c2nc(CNC(=O)C3(C)CCCCC3)c(C)o2)c(C)o1 the results were Glioma ERSR ind -6%.
Screening COC(=O)Cn1c(=NC(=O)c2cc(-c3cccs3)nc3ccccc23)sc2cc(S(N)(=O)=O)ccc21 returned ClpP mod inconclusive, Apoferritin bind 10%, CBFb RUNX1 block 1%, N370S GC mod -2%, Glioma ERSR ind -1% and a7 integrin act 19%.
For Cc1ccc2cccc(O)c2n1 the results were ClpP mod -1% and Glioma ERSR ind -3%.
`Nc1ccc(C2CCCc3nonc32)c2nonc12` (stereo not drawn) gave ClpP mod -1%, Apoferritin bind 18µM*, CBFb RUNX1 block -3%, N370S GC mod -9%, Glioma ERSR ind -3% and a7 integrin act -16%.
